Measurements: publication PMC7862700, “An all-to-all approach to the identification of sequence-specific readers for epigenetic DNA modifications on cytosine”

Columns and labels:
Assay in all cases: DAPPL (digital affinity profiling via proximity ligation, sequencing); 10 mM Tris-HCl pH 7.5, 50 mM NaCl, 1 mM DTT, 4% glycerol, room temperature, 30 min; GST-TFs on glutathione beads, 16-mer random dsDNA library, 0.1% formaldehyde crosslink after washing; high values mean tight binding
Conditions in all cases: protein: recombinant; tags: N-terminal GST; dsDNA, one strand shown
FEV = target: T1, FEV (Homo sapiens, UniProt Q99581 1-238)
T1 sequence: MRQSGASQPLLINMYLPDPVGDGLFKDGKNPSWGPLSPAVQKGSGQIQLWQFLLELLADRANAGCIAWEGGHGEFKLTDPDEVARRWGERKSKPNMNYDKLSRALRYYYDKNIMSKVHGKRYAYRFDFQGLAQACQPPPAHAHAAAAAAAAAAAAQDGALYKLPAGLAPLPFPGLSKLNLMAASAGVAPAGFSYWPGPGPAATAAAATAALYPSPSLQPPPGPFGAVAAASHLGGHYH
Procedure, shortened: (§1)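 Pools of DNA-barcoded human transcription factors, expressed in yeast as GST fusions on glutathione beads and combined with a tag-only sample, were incubated with 200 nmole of a 16-mer random double-stranded DNA library. Incubation took 30 min at room temperature in Tris/NaCl/DTT/glycerol buffer and was followed by washing, 0.1% formaldehyde crosslinking, proximity ligation (BsaI/T4 ligase, 1 h, 37 °C), PCR amplification and sequencing on an Illumina NextSeq500. Binding signal is the ratio of a hexamer's read frequency for a factor to its frequency for the tag-only sample.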

ETV5 = ETV5 (Homo sapiens, UniProt P41161 1-510)
Sequence of ETV5 (P41161 whole entry): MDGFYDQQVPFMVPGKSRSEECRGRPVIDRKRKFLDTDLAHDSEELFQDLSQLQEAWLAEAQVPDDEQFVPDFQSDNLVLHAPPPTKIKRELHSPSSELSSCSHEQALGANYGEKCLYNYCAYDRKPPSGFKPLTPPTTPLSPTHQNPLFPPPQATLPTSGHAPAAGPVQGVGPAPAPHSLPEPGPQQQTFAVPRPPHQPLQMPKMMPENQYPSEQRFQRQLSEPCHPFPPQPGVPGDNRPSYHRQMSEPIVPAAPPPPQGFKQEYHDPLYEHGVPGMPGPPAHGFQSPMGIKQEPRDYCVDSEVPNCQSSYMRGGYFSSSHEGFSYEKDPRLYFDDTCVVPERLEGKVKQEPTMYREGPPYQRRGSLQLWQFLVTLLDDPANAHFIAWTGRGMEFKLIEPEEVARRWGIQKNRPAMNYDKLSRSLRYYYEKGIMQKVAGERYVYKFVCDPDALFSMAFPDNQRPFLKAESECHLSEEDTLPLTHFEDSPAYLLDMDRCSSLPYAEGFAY
Procedure, shortened: as §1

SPIC = target: T2, SPIC (Homo sapiens, UniProt Q8N5J4 1-248)
T2 sequence: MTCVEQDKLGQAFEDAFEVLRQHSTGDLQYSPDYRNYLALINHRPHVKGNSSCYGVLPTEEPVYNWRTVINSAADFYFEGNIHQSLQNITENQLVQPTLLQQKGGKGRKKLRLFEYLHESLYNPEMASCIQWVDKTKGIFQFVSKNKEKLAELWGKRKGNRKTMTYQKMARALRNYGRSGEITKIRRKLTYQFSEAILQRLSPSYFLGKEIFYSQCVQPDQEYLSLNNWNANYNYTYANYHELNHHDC
Procedure, shortened: as §1

ELF4 = ELF4 (Homo sapiens, UniProt Q99607 1-663)
Sequence of ELF4 (Q99607 whole entry): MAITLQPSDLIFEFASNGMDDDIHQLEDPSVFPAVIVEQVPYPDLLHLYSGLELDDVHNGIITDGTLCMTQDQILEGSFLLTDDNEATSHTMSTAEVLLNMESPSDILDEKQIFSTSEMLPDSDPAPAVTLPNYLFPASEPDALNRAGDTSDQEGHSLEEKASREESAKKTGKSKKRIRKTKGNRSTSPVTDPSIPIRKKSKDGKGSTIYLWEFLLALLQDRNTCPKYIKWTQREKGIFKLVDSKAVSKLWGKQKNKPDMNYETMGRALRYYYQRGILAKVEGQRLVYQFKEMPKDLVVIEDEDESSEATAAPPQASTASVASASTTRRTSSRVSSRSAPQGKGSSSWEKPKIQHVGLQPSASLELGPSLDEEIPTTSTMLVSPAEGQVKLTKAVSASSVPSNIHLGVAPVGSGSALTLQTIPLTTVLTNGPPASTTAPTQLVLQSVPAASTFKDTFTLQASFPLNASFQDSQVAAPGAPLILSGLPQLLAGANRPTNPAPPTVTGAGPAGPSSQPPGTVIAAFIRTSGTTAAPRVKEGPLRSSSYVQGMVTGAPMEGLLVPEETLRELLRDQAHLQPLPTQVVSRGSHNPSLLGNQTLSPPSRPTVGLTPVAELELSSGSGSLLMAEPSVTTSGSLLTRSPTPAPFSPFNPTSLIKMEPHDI
Procedure, shortened: as §1

ELK4 = target: T3, ELK4 (Homo sapiens, UniProt P28324-2 1-405)
T3 sequence: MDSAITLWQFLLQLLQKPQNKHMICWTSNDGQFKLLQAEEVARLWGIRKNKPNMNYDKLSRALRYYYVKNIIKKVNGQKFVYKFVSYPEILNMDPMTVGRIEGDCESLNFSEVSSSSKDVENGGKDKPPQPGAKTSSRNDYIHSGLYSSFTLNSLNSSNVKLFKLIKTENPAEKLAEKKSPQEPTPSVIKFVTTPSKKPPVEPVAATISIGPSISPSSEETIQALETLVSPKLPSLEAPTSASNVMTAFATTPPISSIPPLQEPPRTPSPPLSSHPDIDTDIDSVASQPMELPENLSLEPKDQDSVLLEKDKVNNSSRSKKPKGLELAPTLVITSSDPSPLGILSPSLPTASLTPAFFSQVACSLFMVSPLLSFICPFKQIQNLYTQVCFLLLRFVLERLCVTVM
Procedure, shortened: as §1

ETV2 = target: T4, ETV2 (Homo sapiens, UniProt O00321 1-342)
T4 sequence: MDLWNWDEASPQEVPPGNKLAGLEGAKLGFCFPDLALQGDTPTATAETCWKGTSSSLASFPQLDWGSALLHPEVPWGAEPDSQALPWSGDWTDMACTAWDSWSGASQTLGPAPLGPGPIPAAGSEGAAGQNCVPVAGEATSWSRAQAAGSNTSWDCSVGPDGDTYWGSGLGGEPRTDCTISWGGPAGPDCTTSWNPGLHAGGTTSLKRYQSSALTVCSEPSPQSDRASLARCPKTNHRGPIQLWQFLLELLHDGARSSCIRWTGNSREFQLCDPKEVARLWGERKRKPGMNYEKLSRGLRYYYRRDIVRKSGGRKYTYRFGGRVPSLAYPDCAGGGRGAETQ
Procedure, shortened: as §1

ELF3 = target: T5, ELF3 (Homo sapiens, UniProt P78545 1-371)
T5 sequence: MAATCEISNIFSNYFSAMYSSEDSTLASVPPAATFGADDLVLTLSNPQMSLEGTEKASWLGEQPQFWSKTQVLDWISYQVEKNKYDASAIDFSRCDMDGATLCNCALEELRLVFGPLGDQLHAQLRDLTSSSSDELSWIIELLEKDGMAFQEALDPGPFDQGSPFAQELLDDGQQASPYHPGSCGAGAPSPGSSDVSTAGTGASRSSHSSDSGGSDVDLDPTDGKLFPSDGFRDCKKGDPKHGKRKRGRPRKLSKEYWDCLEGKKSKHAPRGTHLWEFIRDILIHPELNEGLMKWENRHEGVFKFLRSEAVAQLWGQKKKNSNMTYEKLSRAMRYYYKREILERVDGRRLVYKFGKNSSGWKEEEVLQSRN
Procedure, shortened: as §1

ETV1 = ETV1 (Homo sapiens, UniProt P50549 1-477)
Sequence of ETV1 (P50549 whole entry): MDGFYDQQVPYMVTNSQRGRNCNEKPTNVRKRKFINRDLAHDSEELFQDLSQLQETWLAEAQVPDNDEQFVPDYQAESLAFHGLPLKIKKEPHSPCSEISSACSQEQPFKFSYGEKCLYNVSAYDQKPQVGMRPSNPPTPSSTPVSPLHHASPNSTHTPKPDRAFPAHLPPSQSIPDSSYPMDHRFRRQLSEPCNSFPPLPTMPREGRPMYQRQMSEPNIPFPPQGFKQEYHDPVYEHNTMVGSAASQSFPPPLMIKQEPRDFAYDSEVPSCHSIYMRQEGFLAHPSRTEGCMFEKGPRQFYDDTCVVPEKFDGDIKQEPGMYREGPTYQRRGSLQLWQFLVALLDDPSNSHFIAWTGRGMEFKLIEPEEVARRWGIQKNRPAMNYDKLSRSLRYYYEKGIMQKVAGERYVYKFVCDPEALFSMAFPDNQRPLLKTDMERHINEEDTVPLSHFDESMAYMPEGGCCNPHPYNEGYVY
Procedure, shortened: as §1

Row | Sequence | binding signal (FEV) | binding signal (ETV5) | binding signal (SPIC) | binding signal (ELF4) | binding signal (ELK4) | binding signal (ETV2) | binding signal (ELF3) | binding signal (ETV1)
1 | CCGCCC | 1.38 fold enrichment (6-mer frequency, TF over GST control) | 1.34 fold enrichment (6-mer frequency, TF over GST control) | 1.33 fold enrichment (6-mer frequency, TF over GST control) | 1.4 fold enrichment (6-mer frequency, TF over GST control) | 1.08 fold enrichment (6-mer frequency, TF over GST control) | 1.2 fold enrichment (6-mer frequency, TF over GST control) | 1.28 fold enrichment (6-mer frequency, TF over GST control) | 1.26 fold enrichment (6-mer frequency, TF over GST control)
2 | CACACT | 1.21 fold enrichment (6-mer frequency, TF over GST control) | 1.23 fold enrichment (6-mer frequency, TF over GST control) | 1.13 fold enrichment (6-mer frequency, TF over GST control) | 1.23 fold enrichment (6-mer frequency, TF over GST control) | 1.13 fold enrichment (6-mer frequency, TF over GST control) | 1.14 fold enrichment (6-mer frequency, TF over GST control) | 1.21 fold enrichment (6-mer frequency, TF over GST control) | 1.14 fold enrichment (6-mer frequency, TF over GST control)
3 | GCTACC | 1.18 fold enrichment (6-mer frequency, TF over GST control) | 1.17 fold enrichment (6-mer frequency, TF over GST control) | 1.23 fold enrichment (6-mer frequency, TF over GST control) | 1.24 fold enrichment (6-mer frequency, TF over GST control) | 1.04 fold enrichment (6-mer frequency, TF over GST control) | 1.08 fold enrichment (6-mer frequency, TF over GST control) | 1.1 fold enrichment (6-mer frequency, TF over GST control) | 1.26 fold enrichment (6-mer frequency, TF over GST control)
4 | TGCACA | 1.14 fold enrichment (6-mer frequency, TF over GST control) | 1.13 fold enrichment (6-mer frequency, TF over GST control) | 1.15 fold enrichment (6-mer frequency, TF over GST control) | 1.12 fold enrichment (6-mer frequency, TF over GST control) | 1.11 fold enrichment (6-mer frequency, TF over GST control) | 1.15 fold enrichment (6-mer frequency, TF over GST control) | 1.26 fold enrichment (6-mer frequency, TF over GST control) | 1.09 fold enrichment (6-mer frequency, TF over GST control)
5 | CAACAT | 1.21 fold enrichment (6-mer frequency, TF over GST control) | 1.21 fold enrichment (6-mer frequency, TF over GST control) | 1.05 fold enrichment (6-mer frequency, TF over GST control) | 1.19 fold enrichment (6-mer frequency, TF over GST control) | 1.23 fold enrichment (6-mer frequency, TF over GST control) | 1.19 fold enrichment (6-mer frequency, TF over GST control) | 1.2 fold enrichment (6-mer frequency, TF over GST control) | 1.13 fold enrichment (6-mer frequency, TF over GST control)
6 | TGCCAT | 1.07 fold enrichment (6-mer frequency, TF over GST control) | 1.03 fold enrichment (6-mer frequency, TF over GST control) | 1.12 fold enrichment (6-mer frequency, TF over GST control) | 1.1 fold enrichment (6-mer frequency, TF over GST control) | 1.11 fold enrichment (6-mer frequency, TF over GST control) | 1.14 fold enrichment (6-mer frequency, TF over GST control) | 1.08 fold enrichment (6-mer frequency, TF over GST control) | 1.17 fold enrichment (6-mer frequency, TF over GST control)
7 | TACAAC | 1.17 fold enrichment (6-mer frequency, TF over GST control) | 1.13 fold enrichment (6-mer frequency, TF over GST control) | 1.22 fold enrichment (6-mer frequency, TF over GST control) | 1.11 fold enrichment (6-mer frequency, TF over GST control) | 1.07 fold enrichment (6-mer frequency, TF over GST control) | 1.09 fold enrichment (6-mer frequency, TF over GST control) | 1.02 fold enrichment (6-mer frequency, TF over GST control) | 1.13 fold enrichment (6-mer frequency, TF over GST control)
8 | GAAGCG | 1.37 fold enrichment (6-mer frequency, TF over GST control) | 1.33 fold enrichment (6-mer frequency, TF over GST control) | 1.27 fold enrichment (6-mer frequency, TF over GST control) | 1.2 fold enrichment (6-mer frequency, TF over GST control) | 1.2 fold enrichment (6-mer frequency, TF over GST control) | 1.19 fold enrichment (6-mer frequency, TF over GST control) | 1.22 fold enrichment (6-mer frequency, TF over GST control) | 1.38 fold enrichment (6-mer frequency, TF over GST control)
9 | GATACG | 1.08 fold enrichment (6-mer frequency, TF over GST control) | 1.1 fold enrichment (6-mer frequency, TF over GST control) | 1.2 fold enrichment (6-mer frequency, TF over GST control) | 1.07 fold enrichment (6-mer frequency, TF over GST control) | 1.13 fold enrichment (6-mer frequency, TF over GST control) | 1.06 fold enrichment (6-mer frequency, TF over GST control) | 1.09 fold enrichment (6-mer frequency, TF over GST control) | 1.1 fold enrichment (6-mer frequency, TF over GST control)
10 | CGACCG | 1.6 fold enrichment (6-mer frequency, TF over GST control) | 1.19 fold enrichment (6-mer frequency, TF over GST control) | 1.09 fold enrichment (6-mer frequency, TF over GST control) | 1.28 fold enrichment (6-mer frequency, TF over GST control) | 1.17 fold enrichment (6-mer frequency, TF over GST control) | 1.35 fold enrichment (6-mer frequency, TF over GST control) | 1.27 fold enrichment (6-mer frequency, TF over GST control) | 1.26 fold enrichment (6-mer frequency, TF over GST control)
11 | CACACG | 1.14 fold enrichment (6-mer frequency, TF over GST control) | 1.11 fold enrichment (6-mer frequency, TF over GST control) | 1.15 fold enrichment (6-mer frequency, TF over GST control) | 1.18 fold enrichment (6-mer frequency, TF over GST control) | 1.17 fold enrichment (6-mer frequency, TF over GST control) | 1.24 fold enrichment (6-mer frequency, TF over GST control) | 1.07 fold enrichment (6-mer frequency, TF over GST control) | 1.16 fold enrichment (6-mer frequency, TF over GST control)
12 | CCCACA | 1.17 fold enrichment (6-mer frequency, TF over GST control) | 1.14 fold enrichment (6-mer frequency, TF over GST control) | 1.2 fold enrichment (6-mer frequency, TF over GST control) | 1.15 fold enrichment (6-mer frequency, TF over GST control) | 1.1 fold enrichment (6-mer frequency, TF over GST control) | 1.1 fold enrichment (6-mer frequency, TF over GST control) | 1.14 fold enrichment (6-mer frequency, TF over GST control) | 1.07 fold enrichment (6-mer frequency, TF over GST control)
13 | CCCCCG | 1.2 fold enrichment (6-mer frequency, TF over GST control) | 1.08 fold enrichment (6-mer frequency, TF over GST control) | 1.14 fold enrichment (6-mer frequency, TF over GST control) | 1.18 fold enrichment (6-mer frequency, TF over GST control) | 1.16 fold enrichment (6-mer frequency, TF over GST control) | 1.03 fold enrichment (6-mer frequency, TF over GST control) | 1.22 fold enrichment (6-mer frequency, TF over GST control) | 1.04 fold enrichment (6-mer frequency, TF over GST control)
14 | GTATGC | 1.15 fold enrichment (6-mer frequency, TF over GST control) | 1.17 fold enrichment (6-mer frequency, TF over GST control) | 1.14 fold enrichment (6-mer frequency, TF over GST control) | 1.16 fold enrichment (6-mer frequency, TF over GST control) | 1.23 fold enrichment (6-mer frequency, TF over GST control) | 1.25 fold enrichment (6-mer frequency, TF over GST control) | 1.1 fold enrichment (6-mer frequency, TF over GST control) | 1.12 fold enrichment (6-mer frequency, TF over GST control)
15 | GTACAC | 1.2 fold enrichment (6-mer frequency, TF over GST control) | 1.27 fold enrichment (6-mer frequency, TF over GST control) | 1.33 fold enrichment (6-mer frequency, TF over GST control) | 1.29 fold enrichment (6-mer frequency, TF over GST control) | 1.23 fold enrichment (6-mer frequency, TF over GST control) | 1.17 fold enrichment (6-mer frequency, TF over GST control) | 1.26 fold enrichment (6-mer frequency, TF over GST control) | 1.2 fold enrichment (6-mer frequency, TF over GST control)
